Screening data (PubChem BioAssay)
DRD3 agonist – qHTS of D3 Dopamine Receptor Agonist: qHTS; 410,000 compounds, 0.58% hits; D3R DiscoveRx beta-arrestin cells, luminescence, 90 min; max activation, %; in the data active = max activation above about 30%
Target sequence (P35462 whole entry, looked up): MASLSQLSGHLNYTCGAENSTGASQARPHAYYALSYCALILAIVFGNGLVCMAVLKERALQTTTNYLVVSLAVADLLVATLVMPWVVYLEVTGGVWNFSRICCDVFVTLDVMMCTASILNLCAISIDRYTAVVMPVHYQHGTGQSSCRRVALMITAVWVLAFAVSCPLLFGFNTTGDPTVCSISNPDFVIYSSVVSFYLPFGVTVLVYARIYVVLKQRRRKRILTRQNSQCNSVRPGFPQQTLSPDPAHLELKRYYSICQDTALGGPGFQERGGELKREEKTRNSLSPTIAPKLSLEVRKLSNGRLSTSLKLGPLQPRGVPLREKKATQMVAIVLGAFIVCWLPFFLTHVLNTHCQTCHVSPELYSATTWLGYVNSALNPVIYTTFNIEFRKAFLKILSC
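Agonist mode: compounds and dopamine controls were applied to plated cells for 90 min at 37 degrees C after an overnight attachment at 1500 cells/well. Luminescent read-out followed 30 - 60 minutes at room temperature with DiscoveRx detection reagent.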
TGFb inhibitor – qHTS for Inhibitors of TGF-b; HepG2 CAGA-GFP TGF-b/SMAD3 reporter, GFP fluorescence, 18 h; TGF-beta stimulated, 500 pg/mL final; Potency, µM (doses to about 46.1 µM), usual class: inhibitors; 410,000 compounds, 1.2% hits; AID 588855, 2011; note: nearly all actives have a fitted effect of over 65% in size
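HEPG2 CAGA-GFP, 1000 cells/well; 2 h settle, 37 C; cpd via pin tool; TGF-b 500 pg/mL final; 18 h, 37 C; GFP imaging ex488/em500-530; %Activity normalised to -TGF-b and +DMSO controls; CRC fit, curve class.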
HepG2 tox-1 – qHTS for Inhibitors of TGF-b: Cytotox Counterscreen; Potency, µM (highest dose often 46.1 µM), actives largely listed as cytotoxic; HepG2 CAGA-GFP viability, ATP luminescence, 18 h; 410,000 compounds, 0.76% hits
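HepG2 CAGA-GFP cells (1000/well, DMEM with 1% FBS) received compound, then TGF-beta at 500 pg/mL final, and were incubated 18 hours at 37 degrees C. Viability was read by CellTiter-Glo luminescence. Media-only wells were set as complete cell-killing and DMSO as no toxicity.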
D3 antag – qHTS of D3 Dopamine Receptor Antagonist: qHTS. D(3) dopamine receptor (Homo sapiens), P35462. D3R cells, DiscoveRx beta-arrestin luminescence, antagonist mode; active compounds read low. AID 652054, 2013. 360,000 compounds, 2.5% hits. max response, negative = inhibition, %; in the data active = max response below about -50%; inconclusive = no clear call, values can overlap the other calls
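Cells plated overnight at 1500 cells/well, then exposed to library compounds with dopamine controls for 90 minutes at 37 degrees C. DiscoveRx reagent added for 30–60 minutes at room temperature; luminescence read, quantitative HTS format.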
ATXN2 expr inh – Primary qHTS for Inhibitors of ATXN expression | HEK-293 ATXN2-luciferase reporter, luminescence, 24 h | Potency, µM (top dose mostly 57 µM), actives largely listed as inhibitors | 360,000 compounds, 0.72% hits; note: nearly all actives have a fitted effect of over 55% in size
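ATXN2-luciferase reporter cells (luciferase flanked by upstream and downstream ATXN2 gene portions) were treated 24 h at 37 °C with compounds at up to 57 uM. SteadyGlo luminescence gave expression; GF-AFC fluorescence gave viability.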
ATXN viability – Viability Counterscreen for Primary qHTS for Inhibitors of ATXN expression | AID 651635, 2014 | 400,000 compounds, 0.49% hits | S2 cells (HEK-293 line with an ATXN2-luciferase reporter) viability, CellTiter-Fluor protease fluorescence, 24 h | Potency, µM (highest dose often 56.7 µM), hits mostly cytotoxic; note: nearly all actives have a fitted effect of over 40% in size
TGFb confirm – qHTS for Inhibitors of TGF-b: Confirmation of Cherry Picks. 1,600 compounds, 63% hits. HepG2 CAGA-GFP TGF-b reporter, GFP fluorescence, 18 h; cells stimulated with TGF-beta, 500 pg/mL. Potency, µM (series often up to 46.1 µM), usual class: inhibitors. shares compounds with TGFb inhibitor. AID 720534, 2013; note: nearly all actives have a fitted effect of over 65% in size
HepG2 tox-2 – qHTS for Inhibitors of TGF-b: Cytotox Counterscreen for Cherry Picks | shares compounds with TGFb inhibitor | HepG2 CAGA-GFP viability, ATP luminescence, 18 h; cells stimulated with TGF-beta, 500 pg/mL | Potency, µM (top dose mostly 46.1 µM), actives largely listed as inhibitors | 1,600 compounds, 27% hits | AID 720535, 2013; note: nearly all actives have a fitted effect of over 70% in size
TGFb CCL64 inh – qHTS for Inhibitors of TGF-b: CCL64 Cells Orthogonal Assay for Cherry Picks; shares compounds with TGFb inhibitor; CCL64 CAGA-GFP reporter, TGF-b stimulated, GFP fluorescence, 18 h; Potency, µM (titrated, usually from 46.1 µM), usual class: inhibitors; 1,600 compounds, 41% hits; note: nearly all actives have a fitted effect of over 65% in size
COP TGFb inh – qHTS for Inhibitors of TGF-b: Hit Validation in HepG2 Cells using COP promoter | 1,600 compounds, 3% hits | shares compounds with TGFb inhibitor | HepG2 COP-GFP TGF-b reporter, GFP fluorescence, 18 h; cells stimulated by added recombinant TGF-beta | Potency, µM (series often up to 46.1 µM), actives largely listed as inhibitors; note: nearly all actives have a fitted effect of over 70% in size
Large screens that a line does not name were inactive (follow-up assays come after a bar, where shown); ! = a repeat was not active. Rows were chosen to be rich in hits. Some 4.7% of all compounds tested hit in one or more screens of this group. Unless noted, calls come from the whole dose curve; as a rule, active = well fitted curve in the direction sought with a large enough effect; inconclusive = small, poorly fitted or top-dose-only effect, or another doubt; inactive = no such curve, though single readings can be large; an effect the other way counts as inactive or inconclusive.

COc1ccccc1N1CCN(C(=O)c2ccc3c(Cl)c4c(nc3c2)CCCC4)CC1	TGFb inhibitor 11µM, ATXN viability inconclusive | TGFb confirm 6.5µM | HepG2 tox-2 inconclusive | TGFb CCL64 inh 18µM | COP TGFb inh inactive
Cc1cccc(C)c1NC(=O)CCCSc1nnc(-c2ccc(F)cc2)n1-c1ccccc1	TGFb inhibitor 7.9µM | TGFb confirm inconclusive | HepG2 tox-2 inactive | TGFb CCL64 inh inconclusive | COP TGFb inh inactive
COc1ccc(OCC(O)CN2CCCCC2)cc1 (centres undefined)	none
Cc1nc(NCc2ccco2)c2c(C)c(C)sc2n1	TGFb inhibitor 7.94µM, ATXN2 expr inh 11.2µM, ATXN viability inconclusive | TGFb confirm 8.2µM | HepG2 tox-2 5.17µM | TGFb CCL64 inh inactive | COP TGFb inh inactive
O=C(NCC(c1ccco1)N1CCc2ccccc21)C(=O)Nc1ccc(F)cc1F (centres undefined)	TGFb inhibitor inconclusive, ATXN viability inconclusive | TGFb confirm 13µM | HepG2 tox-2 inactive | TGFb CCL64 inh 12µM | COP TGFb inh inactive
COC(=O)c1ccc(NC(=O)c2nn(C)c3c2COc2ccccc2-3)cc1	none (no result: D3 antag, ATXN2 expr inh, ATXN viability)
O=C(NCc1ccccc1)c1nc(S(=O)(=O)Cc2ccccc2)ncc1Cl	TGFb inhibitor 6.31µM, HepG2 tox-1 8.91µM!, D3 antag -78.4, ATXN viability inconclusive (no result: ATXN2 expr inh) | TGFb confirm 4.61µM | HepG2 tox-2 5.17µM | TGFb CCL64 inh 2.31µM | COP TGFb inh 29.1µM
Cc1noc(C)c1S(=O)(=O)Nc1ccc2c(c1)C(=O)N([C@@H](C)CO)C[C@H](C)[C@@H](CN(C)Cc1ccc(C(F)(F)F)cc1)OCCCC[C@H](C)O2	TGFb inhibitor 10µM, ATXN2 expr inh inconclusive (no result: ATXN viability) | TGFb confirm inconclusive | HepG2 tox-2 inconclusive | TGFb CCL64 inh 32.6µM | COP TGFb inh inactive
CCOc1ccccc1CNC(=O)c1ccc(Sc2ccc(Cl)cc2)c(NC(C)=O)c1	TGFb inhibitor inconclusive | TGFb confirm inconclusive | HepG2 tox-2 inactive | TGFb CCL64 inh inconclusive | COP TGFb inh inactive
CNC(=S)N/N=C/C1=CCC2CC1C2(C)C (centres undefined)	TGFb inhibitor 1.12µM | TGFb confirm inconclusive | HepG2 tox-2 inactive | TGFb CCL64 inh inconclusive | COP TGFb inh inactive
O=C(N/N=C\c1ccc(Cl)s1)c1ccc(Cn2cccn2)o1	none
Cc1ccc(C)c(NC(=O)c2cc(S(=O)(=O)NCCC3=CCCCC3)ccc2F)c1	TGFb inhibitor inconclusive (no result: D3 antag, ATXN2 expr inh, ATXN viability)
Cc1ccc2nc3c(c(Nc4ccc5c(c4)OCCO5)c2c1)CCC3	TGFb inhibitor 3.5µM, ATXN viability inconclusive | TGFb confirm inconclusive | HepG2 tox-2 inconclusive | TGFb CCL64 inh inconclusive | COP TGFb inh inactive
Cc1ccc(S(=O)(=O)Nc2ccc3c(c2)C(=O)N([C@H](C)CO)C[C@H](C)[C@@H](CN(C)Cc2ccc(-c4ccccc4)cc2)O3)cc1	TGFb inhibitor 10µM, ATXN viability inconclusive | TGFb confirm 9.2µM | HepG2 tox-2 inconclusive | TGFb CCL64 inh 20.6µM | COP TGFb inh inactive
O=C(c1cc(C2CC2)nc2ccccc12)N1N=C(C(F)F)CC1(O)C(F)F (centres undefined)	none
COc1ccc(CCN(C)CCc2ccc(OC)c(OC)c2)cc1OC	none
COc1ccc(C(c2c(O)ccc3ccccc23)N2CCOCC2)c(OC)c1 (centres undefined)	TGFb inhibitor 6.3µM, D3 antag inconclusive (no result: ATXN viability) | TGFb confirm inconclusive | HepG2 tox-2 23µM | TGFb CCL64 inh inconclusive | COP TGFb inh inconclusive
Cc1ccc(-n2c(=O)c3c4c(sc3n(Cc3cc(=O)n5cc(Cl)ccc5n3)c2=O)CCC4)cc1C	none (no result: D3 antag)
COc1ccccc1Nc1nc(-c2ccccc2F)nc2ccccc12	TGFb inhibitor inconclusive (no result: D3 antag, ATXN2 expr inh, ATXN viability)
Cc1ncc2c(c1CNS(=O)(=O)N(C)C)CCN(C(=O)/C=C/c1ccccc1)C2	none (no result: DRD3 agonist, TGFb inhibitor, HepG2 tox-1, D3 antag, ATXN2 expr inh)
Cc1ccc(-c2nnc3ccc(SCC(=O)c4ccccc4)nn23)cc1	none (no result: DRD3 agonist, D3 antag, ATXN2 expr inh, ATXN viability)
O=C(c1ccccc1)C(CCc1ccccn1)CCc1ccccn1	none
